Laboratory results published in paper PMC5540273 (PLoS ONE, 2017).

Key:
Conditions in all cases: concentration: 1 μM, replicates: in singlicate; n = 1
SNARK = tested on: T1, SNARK
T1 construct: gene NUAK2

SNRK = tested on: SNRK
SRC = tested on: SRC
SRMS = tested on: SRMS
SRPK1 = tested on: SRPK1
SRPK2 = tested on: SRPK2
SRPK3 = tested on: SRPK3
STK16 = tested on: STK16
STK33 = tested on: STK33
STK35 = tested on: STK35
STK36 = tested on: STK36
STK39 = tested on: STK39
SYK = tested on: SYK
SgK110 = tested on: SgK110
TAK1 = tested on: T2, TAK1
T2 construct: gene MAP3K7

TAOK1 = tested on: TAOK1
TAOK2 = tested on: TAOK2
TAOK3 = tested on: TAOK3
TBK1 = tested on: TBK1
TEC = tested on: TEC
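Further: KINOMEscan kinase panel screen.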

With Nc1cccc(-c2ccc3c(N)n[nH]c3c2)c1 [GSK2193613] the “%Inh” value (SNARK) was 22%, the “%Inh” value (SNRK) was 0% and the “%Inh” value (SRC) was 0%. The “%Inh” value (SRMS) was 3%, the “%Inh” value (SRPK1) was 54% and the “%Inh” value (SRPK2) was 16%. The “%Inh” value (SRPK3) was 0%, the “%Inh” value (STK16) was 15% and the “%Inh” value (STK33) was 0%. For the same molecule, the “%Inh” value (STK35) was 0%, the “%Inh” value (STK36) was 0% and the “%Inh” value (STK39) was 0%. For the same molecule, the “%Inh” value (SYK) was 22%, the “%Inh” value (SgK110) was 0% and the “%Inh” value (TAK1) was 0%. The “%Inh” value (TAOK1) was 69%, the “%Inh” value (TAOK2) was 4% and the “%Inh” value (TAOK3) was 29%. The “%Inh” value (TBK1) was 0% and the “%Inh” value (TEC) was 0%.
O=C(Nc1c(F)cccc1F)c1cc(C(=O)c2ccccc2F)c[nH]1 [GSK1326180] was tested, and the “%Inh” value (SNARK) was 0%, the “%Inh” value (SNRK) was 0% and the “%Inh” value (SRC) was 0%. For the same molecule, the “%Inh” value (SRMS) was 0%, the “%Inh” value (SRPK1) was 18% and the “%Inh” value (SRPK2) was 1%. The “%Inh” value (SRPK3) was 0%, the “%Inh” value (STK16) was 0% and the “%Inh” value (STK33) was 16%. The “%Inh” value (STK35) was 0%, the “%Inh” value (STK36) was 0% and the “%Inh” value (STK39) was 0%. The “%Inh” value (SYK) was 22%, the “%Inh” value (SgK110) was 0% and the “%Inh” value (TAK1) was 0%. The “%Inh” value (TAOK1) was 0%, the “%Inh” value (TAOK2) was 0% and the “%Inh” value (TAOK3) was 0%. The “%Inh” value (TBK1) was 3% and the “%Inh” value (TEC) was 7%.
In the case of O=C(Nc1n[nH]c2nc(-c3ccccc3)ccc12)C1CC1 [SB-708999], the “%Inh” value (SNARK) is reported as 56%, the “%Inh” value (SNRK) is reported as 0% and the “%Inh” value (SRC) is reported as 0%. For the same molecule, the “%Inh” value (SRMS) was 0%, the “%Inh” value (SRPK1) was 22% and the “%Inh” value (SRPK2) was 23%. For the same molecule, the “%Inh” value (SRPK3) was 7%, the “%Inh” value (STK16) was 16% and the “%Inh” value (STK33) was 0%. The “%Inh” value (STK35) was 1%, the “%Inh” value (STK36) was 8% and the “%Inh” value (STK39) was 0%. The “%Inh” value (SYK) was 0%, the “%Inh” value (SgK110) was 0% and the “%Inh” value (TAK1) was 0%. For the same molecule, the “%Inh” value (TAOK1) was 40%, the “%Inh” value (TAOK2) was 0% and the “%Inh” value (TAOK3) was 7%. For the same molecule, the “%Inh” value (TBK1) was 8% and the “%Inh” value (TEC) was 0%.
CN(C)CCNS(=O)(=O)c1ccc(-c2ccnc3[nH]ccc23)cc1 [GSK977620] was tested, and the “%Inh” value (SNARK) was 73%, the “%Inh” value (SNRK) was 0% and the “%Inh” value (SRC) was 6%. For the same molecule, the “%Inh” value (SRMS) was 0%, the “%Inh” value (SRPK1) was 45% and the “%Inh” value (SRPK2) was 0%. For the same molecule, the “%Inh” value (SRPK3) was 0%, the “%Inh” value (STK16) was 62% and the “%Inh” value (STK33) was 66%. The “%Inh” value (STK35) was 15%, the “%Inh” value (STK36) was 0% and the “%Inh” value (STK39) was 5%. The “%Inh” value (SYK) was 31%, the “%Inh” value (SgK110) was 0% and the “%Inh” value (TAK1) was 1%. The “%Inh” value (TAOK1) was 3%, the “%Inh” value (TAOK2) was 0% and the “%Inh” value (TAOK3) was 0%. For the same molecule, the “%Inh” value (TBK1) was 0% and the “%Inh” value (TEC) was 0%.
In the case of CN(c1ccc(F)c(NC(=O)c2cccc(OC(C)(C)C#N)c2Cl)c1)c1ccc2nc(NC(=O)C3CC3)sc2n1, the “%Inh” value (SNARK) is reported as 0%, the “%Inh” value (SNRK) is reported as 12% and the “%Inh” value (SRC) is reported as 99%. For the same molecule, the “%Inh” value (SRMS) was 0%, the “%Inh” value (SRPK1) was 52% and the “%Inh” value (SRPK2) was 0%. The “%Inh” value (SRPK3) was 0%, the “%Inh” value (STK16) was 0% and the “%Inh” value (STK33) was 0%. The “%Inh” value (STK35) was 0%, the “%Inh” value (STK36) was 3% and the “%Inh” value (STK39) was 12%. The “%Inh” value (SYK) was 0%, the “%Inh” value (SgK110) was 0% and the “%Inh” value (TAK1) was 19%. For the same molecule, the “%Inh” value (TAOK1) was 49%, the “%Inh” value (TAOK2) was 0% and the “%Inh” value (TAOK3) was 0%. For the same molecule, the “%Inh” value (TBK1) was 7% and the “%Inh” value (TEC) was 6%.
Cc1ccccc1CC(=O)N1CCc2cc(-c3cn(C)c4ncnc(N)c34)ccc21 [GSK2603346] was tested, and the “%Inh” value (SNARK) was 34%, the “%Inh” value (SNRK) was 0% and the “%Inh” value (SRC) was 15%. The “%Inh” value (SRMS) was 0%, the “%Inh” value (SRPK1) was 18% and the “%Inh” value (SRPK2) was 0%. For the same molecule, the “%Inh” value (SRPK3) was 0%, the “%Inh” value (STK16) was 2% and the “%Inh” value (STK33) was 3%. For the same molecule, the “%Inh” value (STK35) was 2%, the “%Inh” value (STK36) was 0% and the “%Inh” value (STK39) was 13%. For the same molecule, the “%Inh” value (SYK) was 0%, the “%Inh” value (SgK110) was 0% and the “%Inh” value (TAK1) was 6%. The “%Inh” value (TAOK1) was 0%, the “%Inh” value (TAOK2) was 0% and the “%Inh” value (TAOK3) was 0%. The “%Inh” value (TBK1) was 5% and the “%Inh” value (TEC) was 0%.
With COc1cc(Nc2nccc(N3CCC(NS(=O)(=O)c4ccc(NC(C)=O)cc4)CC3)n2)cc(OC)c1OC [GSK1379825] the “%Inh” value (SNARK) was 0%, the “%Inh” value (SNRK) was 0% and the “%Inh” value (SRC) was 35%. For the same molecule, the “%Inh” value (SRMS) was 0%, the “%Inh” value (SRPK1) was 67% and the “%Inh” value (SRPK2) was 0%. For the same molecule, the “%Inh” value (SRPK3) was 8%, the “%Inh” value (STK16) was 94.8% and the “%Inh” value (STK33) was 0%. The “%Inh” value (STK35) was 52%, the “%Inh” value (STK36) was 62% and the “%Inh” value (STK39) was 0%. For the same molecule, the “%Inh” value (SYK) was 37%, the “%Inh” value (SgK110) was 0% and the “%Inh” value (TAK1) was 0%. The “%Inh” value (TAOK1) was 0%, the “%Inh” value (TAOK2) was 0% and the “%Inh” value (TAOK3) was 0%. For the same molecule, the “%Inh” value (TBK1) was 26% and the “%Inh” value (TEC) was 0%.
O=C(Nc1n[nH]c2cc(-c3cccs3)ccc12)C1CC1 [SB-731284] was tested, and the “%Inh” value (SNARK) was 13%, the “%Inh” value (SNRK) was 42% and the “%Inh” value (SRC) was 0%. For the same molecule, the “%Inh” value (SRMS) was 1%, the “%Inh” value (SRPK1) was 44% and the “%Inh” value (SRPK2) was 23%. For the same molecule, the “%Inh” value (SRPK3) was 52%, the “%Inh” value (STK16) was 4% and the “%Inh” value (STK33) was 0%. For the same molecule, the “%Inh” value (STK35) was 15%, the “%Inh” value (STK36) was 0% and the “%Inh” value (STK39) was 0%. For the same molecule, the “%Inh” value (SYK) was 0%, the “%Inh” value (SgK110) was 0% and the “%Inh” value (TAK1) was 23%. The “%Inh” value (TAOK1) was 61%, the “%Inh” value (TAOK2) was 0% and the “%Inh” value (TAOK3) was 34%. The “%Inh” value (TBK1) was 47% and the “%Inh” value (TEC) was 0%.
With O=C(Nc1n[nH]c2nc(-c3cccc(O)c3)ccc12)C1CC1 [SB-711805] the “%Inh” value (SNARK) was 0%, the “%Inh” value (SNRK) was 7% and the “%Inh” value (SRC) was 0%. The “%Inh” value (SRMS) was 15%, the “%Inh” value (SRPK1) was 45% and the “%Inh” value (SRPK2) was 0%. For the same molecule, the “%Inh” value (SRPK3) was 32%, the “%Inh” value (STK16) was 83% and the “%Inh” value (STK33) was 0%. For the same molecule, the “%Inh” value (STK35) was 0%, the “%Inh” value (STK36) was 14% and the “%Inh” value (STK39) was 4%. The “%Inh” value (SYK) was 40%, the “%Inh” value (SgK110) was 0% and the “%Inh” value (TAK1) was 15%. For the same molecule, the “%Inh” value (TAOK1) was 88%, the “%Inh” value (TAOK2) was 12% and the “%Inh” value (TAOK3) was 34%. The “%Inh” value (TBK1) was 23% and the “%Inh” value (TEC) was 0%.
In the case of COc1cccc(-c2nc(-c3ccccc3)[nH]c2-c2ccncc2)c1 [SB-610250], the “%Inh” value (SNARK) is reported as 0%, the “%Inh” value (SNRK) is reported as 0% and the “%Inh” value (SRC) is reported as 21%. For the same molecule, the “%Inh” value (SRMS) was 0%, the “%Inh” value (SRPK1) was 25% and the “%Inh” value (SRPK2) was 0%. For the same molecule, the “%Inh” value (SRPK3) was 0%, the “%Inh” value (STK16) was 9% and the “%Inh” value (STK33) was 5%. For the same molecule, the “%Inh” value (STK35) was 0%, the “%Inh” value (STK36) was 30% and the “%Inh” value (STK39) was 19%. For the same molecule, the “%Inh” value (SYK) was 23%, the “%Inh” value (SgK110) was 20% and the “%Inh” value (TAK1) was 0%. For the same molecule, the “%Inh” value (TAOK1) was 0%, the “%Inh” value (TAOK2) was 0% and the “%Inh” value (TAOK3) was 0%. For the same molecule, the “%Inh” value (TBK1) was 0% and the “%Inh” value (TEC) was 4%.
